Molecules are shown by their SMILES. Measured potencies and affinities stand elsewhere.

Here are results for 34 compounds from PubChem BioAssay AID485284 (NMMLSC, 2010).

The assay in a line: loss of vesicle association with mouse CD8+ T cells – mouse 2C CD8+ T cells, flow cytometry, dose response (AID 485284).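 Further: drosophila derived vesicles carrying Ld MHC with QL9 peptide plus B7-1 and ICAM-1; vesicle binding seen as anti-B7-1 PE fluorescence on CD8 gated cells.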 The note with it: 2C mouse CD8+ T cell-exosome binding; at 45 µM (top of the series). Background: Flow cytometry measures light scatter and fluorescence of single cells or particles in a stream.
In the case of `C/C(=N\NC(=O)c1ccco1)c1cc2ccccc2o1`, the binding remaining, % of control is 160%.

As for `COc1cccc(NC(=O)Nc2ccc3nc(C)c(C)nc3c2)c1`, the binding remaining, % of control stood at 129%.

As for `Cc1ccc(Cn2c([N+](=O)[O-])cnc2C)cc1`, the binding remaining, % of control came to 35%.

Take `COc1ccc(NC(=O)Nc2c(O)ccc3ccccc23)cc1`: the binding remaining, % of control was 76.2%.

Take `O=C(Cn1cc2c(n1)CCCC2)NCc1ccccn1`: the binding remaining, % of control was 106%.

Take `O=C1CCCc2sccc2N1`: the binding remaining, % of control amounted to 106%.

For the compound `COc1ccccc1NS(=O)(=O)c1cc(NC(=O)CNC(=O)c2cc(C)cc(C)c2)ccc1C`, the binding remaining, % of control is 40.9%.

Take `O=C(NCc1cccnc1)C(=O)NCC(c1ccco1)N1CCN(c2ccccc2)CC1` (centres undefined): the binding remaining, % of control is 110%.

`CS(=O)(=O)NCc1ccccc1Br`: the binding remaining, % of control worked out at 95.9%.

Regarding `COc1ccc(S(=O)(=O)N2CCCC2C(=O)Nc2ccc(C(C)=O)cc2)cc1` (centres undefined), the binding remaining, % of control amounted to 91.8%.

Turning to `Cc1c(Cl)cccc1NC(=O)c1cc(C2CC2)on1`, the binding remaining, % of control turned out to be 86%.

Consider `O=C(Nc1ncc([N+](=O)[O-])s1)c1cccs1`, for which the binding remaining, % of control was determined as 56.8%.

Take `O=C(NC(=S)Nc1nc(-c2ccccc2)cs1)c1cccs1`: the binding remaining, % of control is 173%.

With `COc1ccc(NS(=O)(=O)c2cc(NC(=O)C3CC3)ccc2N2CCCCC2)cc1`, the binding remaining, % of control was 49.3%.

On to `CCOC(=O)Nc1sc(C)c(C)c1C(N)=O`, for which the binding remaining, % of control stood at 103%.

For `CCc1noc(C)c1C(=O)OC(C)C(=O)Nc1ccc2c(c1)OCO2` (centres undefined), the binding remaining, % of control is 171%.

As to `Cc1cc(N2CCN(C)CC2)nc2ccc(NC(=S)N3CCC4(CC3)OCCO4)cc12`, the binding remaining, % of control worked out at 147%.

Take `Cc1ccc(NC(=O)COC(=O)CCc2c[nH]c3ccccc23)c(C)c1`: the binding remaining, % of control stood at 138%.

Regarding `Cc1ccc(S(=O)(=O)N2CCN(C(=O)CNC(=O)c3ccc(Cl)cc3)CC2)cc1`, the binding remaining, % of control is 219%.

For `CCCNC(=O)NC(=O)CN1C(=O)NC(C)(c2ccc(C)cc2)C1=O` (centres undefined), the binding remaining, % of control turned out to be 160%.

Consider `CC(Sc1nc2ccccc2[nH]1)C(=O)NC1CCCCC1C` (centres undefined), for which the binding remaining, % of control turned out to be 87.9%.

`COc1ccc(/C=C2\SC(N3CCc4ccccc4C3)=NC2=O)cc1OC`: the binding remaining, % of control came to 18.6%.

As for `CC1=C/C(=C(\c2ccc(O)c(C)c2)c2ccccc2S(=O)(=O)O)C=CC1=O`, the binding remaining, % of control stood at 138%.

Consider `Cc1cccc(NC(=O)CN2C(=O)N/C(=C\c3ccc(N4CCOCC4)cc3)C2=O)c1`, for which the binding remaining, % of control worked out at 142%.

With `COc1ccc(NC(=O)CSCC(=O)Nc2cccc(S(=O)(=O)N3CCCCCC3)c2)cc1`, the binding remaining, % of control is 44.4%.

As to `COc1ccc(NC(=O)CN2CCN(S(=O)(=O)c3ccc(Cl)cc3)CC2)cc1`, the binding remaining, % of control was found to be 79.2%.

Consider `CCCCOc1ccc(C(=O)NCC(=O)N2CCN(C(=O)c3ccco3)CC2)cc1`, for which the binding remaining, % of control stood at 23.6%.

As for `CCCc1cc(=O)[nH]c(SCC(=O)N2c3ccccc3CC2C)n1` (centres undefined), the binding remaining, % of control is 126%.

Regarding `Cc1ccc(C(C)C)c(OCC(=O)N2CCN(c3ncccn3)CC2)c1`, the binding remaining, % of control was determined as 17.4%.

Turning to `O=C(NCCc1nc2ccc(Cl)cc2[nH]1)C1CCC(=O)N(Cc2cccc(F)c2)C1` (centres undefined), the binding remaining, % of control stood at 110%.

`Cc1c(C(=O)N(C)Cc2ccccc2)oc2ccc(S(=O)(=O)N3CCCC3)cc12`: the binding remaining, % of control stood at 120%.

With `COc1ccc2c(c1)-c1c(sn(-c3ccc(OC)c(OC)c3)c1=S)C(C)(C)N2`, the binding remaining, % of control was 116%.

As for `CCOc1ccc(Cl)cc1/C=N/NC(=O)c1ccccc1`, the binding remaining, % of control stood at 35.5%.

For the compound `O=C(OCC(=O)N1CCN(C(=O)c2ccco2)CC1)c1ccccc1Cc1ccccc1`, the binding remaining, % of control turned out to be 73%.
